# According to ChEMBL document CHEMBL3988442, “University of Dundee, Small-Polar-MMV Screening Library” (2021):
# Screen size: about 66,000 compounds; about 960 (1.5%) showed an effect of 50% or more. The sample holds strong results, similar compounds and a random draw of the others, so the mix is not that of the screen.
# Test system: Trypanosoma brucei
# Experiment: Trypanosoma brucei 72 hour study
# Format: functional, organism-based
# Design: scale not given: in the data most compounds retested in dose-response had high values
compound,measurement,setting,value
Cc1nc(CN2CCCC2c2noc(C(C)C)n2)oc1C (stereo not given),Percent Effect,"30.3 µM, […]",12.42%
same,Percent Effect,"10 mM, 10 mM as filed; unlikely as a test dose",-15.34%
Cc1ccc(N(Cc2ccco2)C(=O)CC2=NN(C)C(=O)C2)cc1,Percent Effect,"30 µM, 30.03 µM",-11.27%
COCC1N(C(=O)c2ccc3c(c2)OCCCO3)[C@H]2CC[C@]1(O)CC2 (stereo not given in full),Percent Effect,"30.3 µM, […]",-35.32%
O=C(NCc1ccc(-c2ccn[nH]2)cc1)N1CCC(N2CCCC2)C1 (stereo not given),Percent Effect,"30 µM, 30.03 µM",50.84%
CNC(=O)C1CCN(C(=O)NCc2ccc(-c3ccn[nH]3)cc2)CC1,Percent Effect,"30.3 µM, […]",-16.44%
NC(=O)C1CCN(C(=O)NCc2ccc(-c3ccn[nH]3)cc2)CC1,Percent Effect,"30.3 µM, […]",-25.22%
CN(C)C(=O)CC1CC2(CCN(Cc3ccoc3)CC2)c2ccccc21.O=C(O)C(F)(F)F (stereo not given),Percent Effect,"30 µM, 30.03 µM",-22.74%
CC(NCc1cn(CCC(N)=O)c2ccccc12)c1nncn1C (stereo not given),Percent Effect,"30.3 µM, […]",-49.32%
CC(C)n1cnnc1CCNCc1cn(CCC(N)=O)c2ccccc12,Percent Effect,"30.3 µM, […]",-18.24%
Cc1ccc(C(C)NCc2cn(CCC(N)=O)c3ccccc23)cc1C (stereo not given),Percent Effect,"30.3 µM, […]",96.45%
CC(CN1CCC2(CC1)N=C(c1cccnc1)NC2=O)c1ccccc1 (stereo not given),Percent Effect,"30 µM, 30.03 µM",6.734%
COCC1CC2(CCN(C(=O)c3occc3C)CC2)CN1C(C)C.O=C(O)C(F)(F)F (stereo not given),Percent Effect,"30.3 µM, […]",-8.924%
CCCc1noc(CN2CCCC2c2ccsc2)n1 (stereo not given),Percent Effect,"30 µM, 30.03 µM",55.39%
CCCc1noc(CCC(=O)N2CCCC2c2ccsc2)n1 (stereo not given),Percent Effect,"30 µM, 30.03 µM",-44.02%
CCCc1noc(CN2CCCC2c2noc(C3CC3)n2)n1 (stereo not given),Percent Effect,"30.3 µM, […]",-16.45%
CS(=O)(=O)NCc1cnc2n1CCN(Cc1cccs1)CC2.O=C(O)C(F)(F)F,Percent Effect,"30 µM, 30.03 µM",-2.909%
O=C(O)[C@@H]1CN(C(=O)CCCc2ccc(F)cc2)C[C@H]1C1CC1,Percent Effect,"30 µM, 30.03 µM",-8.475%
N[C@H]1CN(C(=O)CCCc2ccc(F)cc2)C[C@@H]1C1CC1,Percent Effect,"30 µM, 30.03 µM",79.67%
CN(C)[C@H]1CN(C(=O)CCCc2ccc(F)cc2)C[C@@H]1C1CC1,Percent Effect,"30 µM, 30.03 µM",21.51%
O=C(NCc1cccs1)[C@@H]1CC[C@@H]2[C@@H](CCN2c2ncccn2)O1.O=C(O)C(F)(F)F,Percent Effect,"30 µM, 30.03 µM",-28.93%
CCC(Nc1ncccn1)c1cccnc1 (stereo not given),Percent Effect,"30 µM, 30.03 µM",-16.09%
COc1ccc(C(CN2CCN(C)CC2)Nc2ncccn2)cc1 (stereo not given),Percent Effect,"30 µM, 30.03 µM",-24.12%
CCC(Nc1ncccn1)c1ccc(OC)cc1 (stereo not given),Percent Effect,"30 µM, 30.03 µM",62.75%
CCC(C)Oc1ccc(CNCCNS(C)(=O)=O)cc1Cl (stereo not given),Percent Effect,"30 µM, 30.03 µM",0.13%
O=C(O)C(F)(F)F.O=C(O)C(F)(F)F.O=C1CC(c2ccncc2)C2(CCN(CCc3ccccc3)CC2)N1 (stereo not given),Percent Effect,"30 µM, 30.03 µM",36.79%
CS(=O)(=O)N1CCC2(CC1)CC(NCC1CC1)c1ccccc12.O=C(O)C(F)(F)F (stereo not given),Percent Effect,"30.3 µM, […]",3.499%
CN1CC2(CCCN(Cc3ccc(Oc4ccccc4)cc3)C2)OC1=O (stereo not given),Percent Effect,"30 µM, 30.03 µM",-7.898%
CN(Cc1cc(Br)cn1C)C(=O)Cc1cccnc1,Percent Effect,"30 µM, 30.03 µM",102.7%
CN(Cc1cc(Br)cn1C)C(=O)Cc1cccc(O)c1,Percent Effect,"30 µM, 30.03 µM",-57.62%
CN(Cc1cc(Br)cn1C)C(=O)c1cccnc1,Percent Effect,"30 µM, 30.03 µM",-39.03%
COc1ccc(CN2CC[C@H]3[C@H]2CC(=O)N3Cc2cccc(C)n2)cc1.O=C(O)C(F)(F)F.O=C(O)C(F)(F)F,Percent Effect,"30.3 µM, […]",-40.33%
Cc1cc(N2CCN(C(=O)c3cc(Cl)c[nH]3)CC2)nc(C)n1,Percent Effect,"30 µM, 30.03 µM",-21.87%
Cc1cc(N2CCN(C(=O)c3cc(Cl)c[nH]3)CC2)nc(C(C)C)n1,Percent Effect,"30 µM, 30.03 µM",-55.97%
Cc1cc(N2CCN(C(=O)c3cc(Cl)c[nH]3)CC2)nc(N)n1,Percent Effect,"30 µM, 30.03 µM",109.2%
Cc1ccc(CN(CCCN(C)C)Cc2cnc(C)n2C)o1.O=C(O)CC(O)(CC(=O)O)C(=O)O,Percent Effect,"30.3 µM, […]",-2.378%
CCn1c(C(=O)N2CCN(CC[S+](C)[O-])CC2)cc2ccccc21 (stereo not given),Percent Effect,10 µM,-31.07%
COc1cc(F)cc(NC(=O)NCc2cccc(N(C)C)n2)c1,Percent Effect,"30.3 µM, […]",-613%
COCc1c(Cl)cccc1NC(=O)NCc1cccc(N(C)C)n1,Percent Effect,"30.3 µM, […]",55.78%
CC(=O)c1ccc(NC(=O)NCc2cccc(N(C)C)n2)cc1C,Percent Effect,"30 µM, 30.03 µM",-17.1%
COc1ccc(NC(=O)NCc2cccc(N(C)C)n2)c(Cl)c1,Percent Effect,"30.3 µM, […]",103.9%
CN(C)c1cccc(CNC(=O)Nc2cc(C#N)ccc2Cl)n1,Percent Effect,"30.3 µM, […]",-223.5%
COc1ccc(C)c(NC(=O)NCc2cccc(N(C)C)n2)c1,Percent Effect,"30.3 µM, […]",-277.4%
N#Cc1cccc(C(=O)N2CCC3(CCC(=O)N(C4CC4)C3)CC2)c1,Percent Effect,"30 µM, 30.03 µM",-3.327%
O=C(O)C(F)(F)F.c1ccc(CN2CCc3c(CNc4nccs4)n[nH]c3C2)nc1,Percent Effect,"30 µM, 30.03 µM",-34.93%
Cc1ccn(CCC(=O)N2CCCC2c2nnc(-c3scnc3C)o2)n1 (stereo not given),Percent Effect,"30.3 µM, […]",-1.608%
Cc1cnc(-c2nc(C3CCCN(Cc4ccccc4C)C3)no2)cn1.Cl (stereo not given),Percent Effect,"30.3 µM, […]",-19.46%
Cn1ccc2c(-c3cc(N4CCOCC4)ncn3)ccnc21,Percent Effect,"30 µM, 30.03 µM",-20.01%
CCc1cc(-c2ccnc3c2ccn3C)nc(N2CCOCC2)n1,Percent Effect,"30 µM, 30.03 µM",-28.1%
Cn1ccc2c(-c3cc(N)nc(N4CCOCC4)n3)ccnc21,Percent Effect,"30 µM, 30.03 µM",69.92%
